Active and inactive are the calls of the source. How the source made its calls: active means hit-call score of the fitted dose curve at least 0.9, where 1 is the maximum; inactive means score below 0.9.
How the values were obtained:
[1] = ATG_GRE_CIS: Attagene CIS-FACTORIAL HepG2 Assay for human Glucocorticoid Response Elements (GRE) (AID 2282947); conditions: HepG2 GRE cis-reporter, Attagene multiplex mRNA; actives raise or lower the signal
Procedure, shortened: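 Read-out: fluorescent reporter-transcript fragments separated by capillary electrophoresis after RT-PCR. Transiently transfected HepG2 cells carrying cis-element-driven reporter units were dosed for 24 h; gain or loss of signal fitted against DMSO control.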

[2] = ATG_ISRE_CIS: Attagene CIS-FACTORIAL HepG2 Assay for human Interferon Regulatory Factor 1 (IRF1) binding to an Interferon-Stimulated Response Element (ISRE) (AID 2282948); conditions: HepG2 ISRE cis-reporter (Attagene), mRNA transcription readout; actives raise or lower the signal
Procedure, shortened: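 Read-out: fluorescent RT-PCR products resolved by capillary electrophoresis, reporting endogenous transcription factor activity via ISRE-driven reporter mRNA in transfected HepG2 cells dosed for 24 h; gain or loss fitted relative to DMSO.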

[3] = ATG_M_32_CIS: Attagene CIS-FACTORIAL HepG2 Assay for M32 Transcription Factor (Internal Marker) (AID 2282949); conditions: HepG2 Attagene cis-factorial M32 reporter, mRNA; actives raise or lower the signal;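 further: background control marker of the multiplexed CIS panel rather than a real target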
Procedure, shortened: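 Transient MRTU transfection of HepG2; 24 h compound treatment; TriZol RNA, oligo(dT) RT, reporter PCR, 6-FAM primer extension, HpaI cut, CE. Gain/loss of signal vs DMSO.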

[4] = ATG_M_06_CIS: Attagene CIS-FACTORIAL HepG2 Assay for M06 Transcription Factor (Internal Marker) (AID 2282950); conditions: HepG2 Attagene CIS-FACTORIAL M06 internal marker reporter; actives raise or lower the signal
Procedure, shortened: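 Measured 24 h post-dosing in transiently transfected HepG2 cells, this internal-marker endpoint reports reporter mRNA via RT-PCR with fluorescent primer extension and capillary electrophoresis. DMSO served as negative control and baseline for bidirectional fitting.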

[5] = biological target: Hypoxia-inducible factor 1-alpha (Homo sapiens) (UniProt Q16665); experiment: ATG_HIF1a_CIS: Attagene CIS-FACTORIAL HepG2 Assay for human Hypoxia Inducible Factor 1 (HIF1A) (AID 2282951); conditions: HepG2 Attagene cis-factorial HIF1a reporter transcription; actives raise or lower the signal
Procedure, shortened: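 Activity is fitted in both directions relative to DMSO. Reporter transcripts are read by RT-PCR, fluorescent primer extension and capillary electrophoresis after 24 h chemical treatment. The cells are HepG2 carrying transiently transfected cis-element-driven reporter units responding to endogenous factors.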

[6] = biological target: Heat shock factor protein 1 (Homo sapiens) (UniProt Q00613); experiment: ATG_HSE_CIS: Attagene CIS-FACTORIAL HepG2 Assay for human Heat Shock Transcription Factor 1 (HSE) (AID 2282953); conditions: HepG2 HSE cis-reporter, Attagene RNA transcription; actives raise or lower the signal
Procedure, shortened: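 Reporter mRNA induction in HepG2 is measured 24 h after dosing, using transiently transfected multiplexed cis-regulated reporter units. Signal comes from capillary electrophoresis of labelled RT-PCR products, with DMSO as negative control.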

[7] = ATG_MRE_CIS: Attagene CIS-FACTORIAL HepG2 Assay for human Metal Responsive Element (MRE) (AID 2282954); conditions: HepG2 MRE cis-reporter transcription, Attagene multiplex; actives raise or lower the signal
Procedure, shortened: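 RT-PCR/capillary electrophoresis readout of reporter mRNA, 24 h post-dosing, in HepG2 cells transfected with multiplexed cis-regulated reporter constructs. Gain or loss of signal fitted bidirectionally against DMSO baseline.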

[8] = ATG_PBREM_CIS: Attagene CIS-FACTORIAL HepG2 Assay for human Phenobarbital-responsive Enhancer Module (PBREM) (AID 2282955); conditions: HepG2 PBREM cis-reporter, Attagene multiplexed transcription; actives raise or lower the signal
Procedure, shortened: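 Endogenous transcription factor activity was read from reporter transcripts in transiently transfected human HepG2 liver cells after 24 h dosing. RT-PCR products were fluorescently labelled, HpaI-cut and sized by capillary electrophoresis; activity fitted bidirectionally against DMSO baseline.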

[9] = biological target: Paired box protein Pax-6 (Homo sapiens) (UniProt P26367); experiment: ATG_Pax6_CIS: Attagene CIS-FACTORIAL HepG2 Assay for human Paired Box 6 (PAX6) (AID 2282956); conditions: HepG2 CIS-FACTORIAL PAX6 reporter transcription, RNA readout; actives raise or lower the signal
Procedure, shortened: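 Readout: reporter transcript fluorescence after RT-PCR and capillary electrophoresis. Cells: HepG2, transiently transfected with cis-regulated MRTUs. Exposure 24 h. Gain or loss of signal fitted bidirectionally relative to DMSO.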

[10] = ATG_RORE_CIS: Attagene CIS-FACTORIAL HepG2 Assay for human RAR-related Orphan Receptor Element (RORE) (AID 2282959); conditions: HepG2 Attagene cis-factorial RORE reporter, mRNA; actives raise or lower the signal
Procedure, shortened: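 RORE reporter transcripts reflecting endogenous factor activity were read after 24 h compound exposure of transfected HepG2 cells, using reverse transcription, PCR, fluorescent labelling and capillary electrophoresis sizing. Gain or loss fitted against DMSO.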

[11] = ATG_Sox_CIS: Attagene CIS-FACTORIAL HepG2 Assay for human SRY-box transcription factor (SOX) (AID 2282960); conditions: HepG2 Attagene cis-factorial SOX reporter, mRNA; actives raise or lower the signal
Procedure, shortened: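 Reporter transcripts, measured by RT-PCR and capillary electrophoresis of labelled fragments, report endogenous SOX transcription factor activity. Transiently transfected human HepG2 cells receive chemical for 24 h; changes in either direction are fitted relative to DMSO.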

[12] = biological target: Transcription factor Sp1 (Homo sapiens) (UniProt P08047); experiment: ATG_Sp1_CIS: Attagene CIS-FACTORIAL HepG2 Assay for human Specificity Protein 1 (Sp1) (AID 2282961); conditions: HepG2 Sp1 cis-reporter transcription, actives raise or lower the signal
Procedure, shortened: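 Read-out is reporter transcript level, measured by RT-PCR and fluorescent capillary electrophoresis after 24 h chemical treatment. System: transiently transfected HepG2 cells reporting endogenous transcription factor activity; gain or loss fitted against DMSO baseline.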

[13] = biological target: Signal transducer and activator of transcription 3 (Homo sapiens) (UniProt P40763); experiment: ATG_STAT3_CIS: Attagene CIS-FACTORIAL HepG2 Assay for human Signal Transducer and Activator of Transcription 3 (STAT3) (AID 2282963); conditions: HepG2, Attagene cis-factorial STAT3 reporter transcription; actives raise or lower the signal
Procedure, shortened: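 Readout: fluorescent reporter mRNA fragments resolved by capillary electrophoresis. Setup: HepG2 transfected with MRTUs reporting endogenous transcription-factor activity, dosed 24 h. Gain or loss of signal fitted bidirectionally against DMSO control.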

[14] = ATG_TA_CIS: Attagene CIS-FACTORIAL HepG2 Assay for human TA Basal Promoter (AID 2282964); conditions: HepG2 Attagene CIS-factorial TA basal promoter reporter; actives raise or lower the signal
Procedure, shortened: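 Cis-factorial format in HepG2: reporters report endogenous factors, not chimeric Gal4 fusions. After 24 h treatment, reporter transcripts were measured by RT-PCR-capillary electrophoresis fluorescence, analysed bidirectionally versus DMSO.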

[15] = ATG_TCF_b_cat_CIS: Attagene CIS-FACTORIAL HepG2 Assay for human T-Cell-Factor with beta-catenin (TCF/b-cat) (AID 2282965); conditions: HepG2 TCF/beta-catenin cis-reporter transcription, actives raise or lower the signal
Procedure, shortened: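 HepG2, transient MRTU transfection, cis-element-driven reporters (endogenous TFs). 24 h compound exposure. Readout: reporter mRNA by RT-PCR + 6-FAM primer extension, HpaI digest, capillary electrophoresis. Gain/loss fit vs DMSO baseline.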

[16] = ATG_PXRE_CIS: Attagene CIS-FACTORIAL HepG2 Assay for human Pregnane X Receptor Element (PXRE) (AID 2282957); conditions: HepG2 Attagene CIS-FACTORIAL PXRE reporter, mRNA; actives raise or lower the signal
Procedure, shortened: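 Reporter transcripts under endogenous PXR-responsive cis-regulation quantified from total RNA of transfected HepG2 cells 24 h post-dosing, via RT-PCR with fluorescent primer extension and capillary electrophoresis. Gain or loss of signal fitted against DMSO baseline.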

[17] = ATG_SREBP_CIS: Attagene CIS-FACTORIAL HepG2 Assay for human Sterol Regulatory Element Binding (SREBP) (AID 2282962); conditions: HepG2 Attagene cis-factorial SREBP reporter, mRNA; actives raise or lower the signal
Procedure, shortened: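 Readout: fluorescent reporter-transcript peaks resolved by capillary electrophoresis after RT-PCR. Cells were human HepG2 carrying transfected cis-promoter reporter constructs, dosed for 24 h. Gain or loss of signal was fitted against DMSO controls.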

[18] = biological target: Hepatocyte nuclear factor 6 (Homo sapiens) (UniProt Q9UBC0); experiment: ATG_HNF6_CIS: Attagene CIS-FACTORIAL HepG2 Assay for human Hepatocyte Nuclear Factor 6 (HNF6) (AID 2282952); conditions: HepG2 Attagene cis-factorial HNF6 reporter transcription; actives raise or lower the signal
Procedure, shortened: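 Endogenous factor activity read in transiently transfected HepG2 via promoter-regulated reporter transcripts. RNA harvested 24 h post-dosing, reverse-transcribed, PCR-amplified, FAM-labelled, HpaI-digested and resolved by capillary electrophoresis; fitted in both directions against DMSO.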

[19] = ATG_PPRE_CIS: Attagene CIS-FACTORIAL HepG2 Assay for human Peroxisome Proliferator-activated Response Element (PPRE) (AID 2282958); conditions: HepG2 PPRE cis-element reporter, Attagene transcription factor profiling; actives raise or lower the signal
Procedure, shortened: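 Endogenous PPRE-driven transcription is measured in HepG2 cells carrying transfected multi-reporter constructs. Reporter transcripts are quantified by RT-PCR, HpaI digestion and capillary electrophoresis 24 h after dosing. DMSO baseline, bidirectional fit.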

Measured: AC50

Heat shock factor protein 1 (Homo sapiens), sequence (Q00613 whole entry, looked up): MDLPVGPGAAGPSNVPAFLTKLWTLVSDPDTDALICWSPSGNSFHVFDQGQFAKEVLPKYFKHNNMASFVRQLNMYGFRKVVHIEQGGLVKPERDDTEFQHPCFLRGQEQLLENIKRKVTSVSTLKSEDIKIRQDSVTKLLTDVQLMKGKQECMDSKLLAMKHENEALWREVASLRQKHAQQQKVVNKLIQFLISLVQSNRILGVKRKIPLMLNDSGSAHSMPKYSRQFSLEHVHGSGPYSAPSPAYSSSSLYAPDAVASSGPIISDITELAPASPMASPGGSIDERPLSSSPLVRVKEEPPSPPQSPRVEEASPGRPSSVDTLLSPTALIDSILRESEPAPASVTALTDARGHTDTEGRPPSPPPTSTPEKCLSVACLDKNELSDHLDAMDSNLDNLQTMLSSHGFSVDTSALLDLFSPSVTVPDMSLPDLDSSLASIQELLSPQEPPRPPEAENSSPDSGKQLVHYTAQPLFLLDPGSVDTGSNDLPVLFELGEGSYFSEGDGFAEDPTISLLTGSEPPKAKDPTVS
Transcription factor Sp1 (Homo sapiens), sequence (P08047 whole entry, looked up): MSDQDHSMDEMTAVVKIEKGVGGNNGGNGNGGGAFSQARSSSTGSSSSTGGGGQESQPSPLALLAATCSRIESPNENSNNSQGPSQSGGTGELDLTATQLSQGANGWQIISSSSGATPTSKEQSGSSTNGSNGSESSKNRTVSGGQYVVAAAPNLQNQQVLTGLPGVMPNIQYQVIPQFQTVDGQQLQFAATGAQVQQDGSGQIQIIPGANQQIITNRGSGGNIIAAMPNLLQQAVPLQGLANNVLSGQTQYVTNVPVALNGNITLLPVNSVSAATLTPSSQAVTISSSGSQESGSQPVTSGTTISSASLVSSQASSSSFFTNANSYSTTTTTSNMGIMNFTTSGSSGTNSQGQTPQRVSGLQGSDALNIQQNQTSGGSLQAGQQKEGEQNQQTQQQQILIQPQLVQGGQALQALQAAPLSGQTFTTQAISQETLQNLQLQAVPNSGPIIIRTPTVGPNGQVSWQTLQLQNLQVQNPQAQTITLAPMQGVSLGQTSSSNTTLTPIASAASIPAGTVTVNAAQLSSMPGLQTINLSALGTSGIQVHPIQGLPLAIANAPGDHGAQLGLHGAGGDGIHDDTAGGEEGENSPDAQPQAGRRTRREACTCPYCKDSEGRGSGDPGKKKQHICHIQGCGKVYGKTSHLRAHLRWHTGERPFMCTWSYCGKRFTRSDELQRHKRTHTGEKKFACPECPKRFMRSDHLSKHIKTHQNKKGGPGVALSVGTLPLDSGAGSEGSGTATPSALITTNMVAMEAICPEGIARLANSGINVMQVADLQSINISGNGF
Signal transducer and activator of transcription 3 (Homo sapiens), sequence (P40763 whole entry, looked up, the tested form may be a part): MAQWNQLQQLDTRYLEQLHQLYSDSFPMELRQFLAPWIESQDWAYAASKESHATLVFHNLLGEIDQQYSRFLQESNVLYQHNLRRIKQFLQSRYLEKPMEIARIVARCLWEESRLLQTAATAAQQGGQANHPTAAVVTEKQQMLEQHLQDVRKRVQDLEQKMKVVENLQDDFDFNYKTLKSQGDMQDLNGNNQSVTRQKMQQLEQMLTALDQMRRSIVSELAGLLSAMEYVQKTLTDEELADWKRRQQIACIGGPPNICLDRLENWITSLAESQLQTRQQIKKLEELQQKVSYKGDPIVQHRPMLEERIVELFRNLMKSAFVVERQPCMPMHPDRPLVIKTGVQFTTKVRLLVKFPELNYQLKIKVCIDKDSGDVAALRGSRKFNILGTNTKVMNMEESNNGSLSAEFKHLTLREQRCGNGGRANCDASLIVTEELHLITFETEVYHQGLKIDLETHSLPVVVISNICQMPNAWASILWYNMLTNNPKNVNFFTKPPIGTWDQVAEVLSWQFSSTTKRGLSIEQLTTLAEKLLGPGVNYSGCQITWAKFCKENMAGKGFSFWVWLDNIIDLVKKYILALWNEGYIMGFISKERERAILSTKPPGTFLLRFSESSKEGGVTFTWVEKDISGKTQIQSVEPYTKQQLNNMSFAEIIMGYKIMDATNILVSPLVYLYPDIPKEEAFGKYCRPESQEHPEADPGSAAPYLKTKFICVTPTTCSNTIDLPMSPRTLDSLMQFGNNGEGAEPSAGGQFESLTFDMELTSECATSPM
Hypoxia-inducible factor 1-alpha (Homo sapiens), sequence (Q16665 whole entry, looked up): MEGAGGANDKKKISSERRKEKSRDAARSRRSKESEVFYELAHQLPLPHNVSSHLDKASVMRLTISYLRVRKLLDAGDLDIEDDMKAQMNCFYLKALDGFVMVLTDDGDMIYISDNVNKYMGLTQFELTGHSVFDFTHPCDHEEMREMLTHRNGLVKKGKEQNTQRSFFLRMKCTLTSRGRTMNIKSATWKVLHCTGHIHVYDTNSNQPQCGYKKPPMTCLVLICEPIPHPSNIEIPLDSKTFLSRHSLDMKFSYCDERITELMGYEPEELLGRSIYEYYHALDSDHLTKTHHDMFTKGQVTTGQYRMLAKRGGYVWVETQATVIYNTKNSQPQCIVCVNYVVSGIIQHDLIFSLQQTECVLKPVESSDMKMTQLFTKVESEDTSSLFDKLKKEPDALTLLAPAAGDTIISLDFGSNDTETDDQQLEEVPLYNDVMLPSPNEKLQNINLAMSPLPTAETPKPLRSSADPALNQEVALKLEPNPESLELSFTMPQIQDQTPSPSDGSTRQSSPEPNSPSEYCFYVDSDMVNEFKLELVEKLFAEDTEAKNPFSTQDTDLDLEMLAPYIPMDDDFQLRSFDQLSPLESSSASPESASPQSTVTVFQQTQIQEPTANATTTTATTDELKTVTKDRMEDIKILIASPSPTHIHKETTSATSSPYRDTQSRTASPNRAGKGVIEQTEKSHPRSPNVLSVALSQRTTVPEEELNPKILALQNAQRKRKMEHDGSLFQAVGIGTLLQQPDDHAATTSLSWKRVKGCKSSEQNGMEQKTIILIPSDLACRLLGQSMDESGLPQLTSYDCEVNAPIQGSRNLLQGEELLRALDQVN
Hepatocyte nuclear factor 6 (Homo sapiens), sequence (Q9UBC0 whole entry, looked up): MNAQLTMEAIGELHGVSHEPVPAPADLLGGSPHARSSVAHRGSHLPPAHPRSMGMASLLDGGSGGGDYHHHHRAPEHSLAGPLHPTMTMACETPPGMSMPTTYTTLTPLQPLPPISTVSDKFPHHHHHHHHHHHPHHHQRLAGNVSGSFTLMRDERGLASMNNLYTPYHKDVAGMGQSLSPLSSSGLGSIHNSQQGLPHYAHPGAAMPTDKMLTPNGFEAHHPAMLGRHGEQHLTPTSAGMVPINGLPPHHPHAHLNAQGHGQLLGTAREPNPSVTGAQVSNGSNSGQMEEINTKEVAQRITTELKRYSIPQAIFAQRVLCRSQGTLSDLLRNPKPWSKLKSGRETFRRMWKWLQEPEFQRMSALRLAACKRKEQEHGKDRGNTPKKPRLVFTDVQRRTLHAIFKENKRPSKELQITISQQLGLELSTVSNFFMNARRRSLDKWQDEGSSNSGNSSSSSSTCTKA
Paired box protein Pax-6 (Homo sapiens), sequence (P26367 whole entry, looked up): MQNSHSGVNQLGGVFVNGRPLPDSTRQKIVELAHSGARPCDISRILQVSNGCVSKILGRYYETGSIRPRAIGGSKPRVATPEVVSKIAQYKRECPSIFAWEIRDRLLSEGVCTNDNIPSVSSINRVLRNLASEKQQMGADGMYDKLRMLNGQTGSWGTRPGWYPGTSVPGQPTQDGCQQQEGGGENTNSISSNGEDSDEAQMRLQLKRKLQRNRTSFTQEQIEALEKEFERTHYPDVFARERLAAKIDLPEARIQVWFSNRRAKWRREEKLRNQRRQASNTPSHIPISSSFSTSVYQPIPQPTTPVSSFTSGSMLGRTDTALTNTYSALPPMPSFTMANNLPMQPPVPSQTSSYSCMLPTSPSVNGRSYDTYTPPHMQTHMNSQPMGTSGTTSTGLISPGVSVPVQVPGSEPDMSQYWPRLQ

C=CCOC(=O)CCCCCC
not listed: [16] | [17] | [18] | [19]
inactive: all other assays above

CCCOCCO
not listed: [10] | [18] | [19]
inactive: all other assays above

N#Cc1ccc(CC(=O)c2cccc(C(F)(F)F)c2)cc1
active: [16] 5.18 µM
not listed: [6] | [7] | [13]
inactive: all other assays above

COC(CC(C)CCCC(C)(C)O)OC (stereo not drawn)
not listed: [13] | [18]
inactive: all other assays above

CCCCOCC
not listed: [18]
inactive: all other assays above

COc1ccc(CCN2CCC(Nc3nc4ccccc4n3Cc3ccc(F)cc3)CC2)cc1
active: [17] 2.12 µM
not listed: [5] | [19]
inactive: all other assays above

CC(C)(N=C=O)c1cccc(C(C)(C)N=C=O)c1
active: [16] 13.1 µM
not listed: [8] | [18]
inactive: all other assays above

C=C(C)C(=O)OCCOCCOCCOC(=O)C(=C)C
active: [16] 54.8 µM
not listed: [5] | [19]
inactive: all other assays above
